# The full ranking holds about 33,000 sequences; the median of “E-score (-0.5 to 0.5)” is about -0.012, and the highest 2% start at about 0.27. The full list was thinned out, with the highest values kept by preference.
# Target: T1, Vhr1 (UniProt P40522)
# T1 sequence: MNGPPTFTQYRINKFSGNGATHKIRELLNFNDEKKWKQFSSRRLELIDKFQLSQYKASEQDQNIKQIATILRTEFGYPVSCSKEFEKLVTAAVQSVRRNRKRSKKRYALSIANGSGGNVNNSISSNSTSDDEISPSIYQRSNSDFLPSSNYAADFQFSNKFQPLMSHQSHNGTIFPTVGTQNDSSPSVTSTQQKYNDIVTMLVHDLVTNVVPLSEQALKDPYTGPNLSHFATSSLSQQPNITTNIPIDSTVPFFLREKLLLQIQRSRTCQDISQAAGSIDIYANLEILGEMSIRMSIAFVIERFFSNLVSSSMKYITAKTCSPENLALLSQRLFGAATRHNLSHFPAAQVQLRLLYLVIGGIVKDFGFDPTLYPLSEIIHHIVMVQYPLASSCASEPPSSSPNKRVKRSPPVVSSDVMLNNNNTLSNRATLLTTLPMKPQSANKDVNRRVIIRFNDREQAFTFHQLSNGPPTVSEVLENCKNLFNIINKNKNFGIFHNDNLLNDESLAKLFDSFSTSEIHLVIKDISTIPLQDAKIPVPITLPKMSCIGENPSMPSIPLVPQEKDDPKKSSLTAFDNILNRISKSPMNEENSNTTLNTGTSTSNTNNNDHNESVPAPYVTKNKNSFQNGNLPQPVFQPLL
# Experiment: PBM E-score (8-mer binding enrichment) (E-score (-0.5 to 0.5)); higher = stronger / more preferred TF binding
# Settings: protein concentration: 200 nM; construct: GST-full length
# Method in brief: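 Yeast transcription factors, full-length or as DNA-binding domains, were expressed with a GST tag using PURExpress in vitro transcription/translation. At about 100-200 nM they were applied to universal all-10-mer Agilent arrays, double-stranded by primer extension on fresh or once-stripped slides. Fluorescent anti-GST detected bound protein, and masliner normalised the scans. E-scores for ungapped eight-base words, pooled with reverse complements, came from the Universal PBM Analysis Suite.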
row,Sequence,PBM E-score
1,AGTAGTAG,0.0116
2,CGCACCAG,0.302
3,CTCCCCGA,-0.116
4,ACCGAGTC,0.254
5,CATATCAG,-0.0382
6,AAGCTACC,0.00426
7,CCTCTCGA,-0.142
8,GAAGGATC,-0.0379
9,CGATTCCA,0.0812
10,AATATATG,0.19
11,GACTGGCA,-0.0149
12,AGACCTTA,0.0612
13,ATATTGGG,-0.038
14,CACGCAGG,-0.0242
15,AGTATGAA,0.203
16,AGGTGGAA,0.0199
17,CACGCGTC,0.275
18,AATTCACG,-0.0883
19,GCGAAGAA,-0.191
20,ACTTGCGA,0.0242
21,AGTCCCCG,0.0704
22,CTGAGTAC,0.175
23,AAAGTCAG,0.119
24,ATCACACA,0.282
25,ATTCATTG,0.0738

row,Sequence,PBM E-score
1,CCTGACGC,-0.197
2,CCGAATCA,0.288
3,ATCTGTAC,0.0611
4,AAAGATGC,-0.193
5,AATCATGT,0.389
6,CCAGTCAC,0.296
7,CCTAGTCC,-0.0886
8,ACCGACTC,0.34
9,CCCGGACG,-0.133
10,ACTCACAA,0.286
11,AAACCATA,0.0822
12,ACTATCAT,0.251
13,GGTCACAA,0.0224
14,CACCGCCC,0.293
15,ATTAGCAA,0.124
16,ATAGTCGC,0.243
17,ACTACTCA,0.238
18,CGAATAAG,0.0236
19,ACTACACA,0.327
20,CGCCCTCA,-0.16
21,AATGCTCA,0.021
22,AACCCTGA,0.286
23,GTGATATA,0.0452
24,CGGAGTAC,0.0632
25,ACCTTGCG,-0.0156

row,Sequence,PBM E-score
1,AACAGTCA,0.192
2,AGTCGCTC,0.237
3,GAGGGCTA,-0.228
4,AGTAGTTC,0.108
5,ATCTCAAA,-0.0488
6,GACTCGCC,0.276
7,ACACACAA,0.226
8,GACTCCGC,0.38
9,GAGACTTA,-0.164
10,ATAGGCCA,-0.159
11,ATCTTCTG,-0.113
12,ACTCCGAA,0.116
13,GGCAAAGA,-0.0131
14,ACCCGCCG,0.197
15,ATCACATA,0.19
16,CGGGGTCC,-0.227
17,AACATCGG,0.0341
18,CTCGAGAA,-0.188
19,CTACTATA,0.168
20,CTATGAAC,0.107
21,ACTTATAT,0.199
22,ACCCATGC,0.273
23,CACACACA,0.276
24,GCCTGCGA,-0.00738
25,AATGACGA,-0.0492

row,Sequence,PBM E-score
1,AATTGAGA,-0.0698
2,ACTGATAG,0.167
3,CGGCACGC,-0.0534
4,CTTAAGTA,-0.199
5,GCGAATCC,0.0147
6,ACCACATG,0.262
7,CTGAATCA,0.402
8,ATCATATC,0.3
9,ACTATGTA,0.207
10,AGTAATCA,0.303
11,AACTGGGC,-0.165
12,CGTCATAC,0.189
13,GGCGCGAC,0.275
14,CAACATGC,0.15
15,AGGGCTCC,-0.358
16,GAGTCGCA,0.391
17,ATAATCAG,0.0967
18,CCGGTCCG,0.112
19,ACCCAGGT,0.0206
20,GCGTGTGA,0.104
21,GAGTGTGA,0.278
22,AGAAGATG,-0.183
23,CGATTTTA,-0.0769
24,GGCGGGAA,-0.0569
25,GCGATTGA,-0.121

row,Sequence,PBM E-score
1,ACCATTAT,0.169
2,ACTATCAA,0.112
3,GAATCACC,0.392
4,ATTCATCC,0.0498
5,GTTAACGA,-0.043
6,GACAGCAA,-0.0406
7,CCAATTCC,-0.0792
8,CAACAATC,0.273
9,ACAGTTAA,0.0518
10,CGGGGTGA,0.275
11,GGTCGGCA,-0.138
12,CTTAGTCC,0.0119
13,ACGGTAGT,0.125
14,GGGAGTTA,-0.144
15,GAGTCGTA,0.405
16,CGGATCTA,-0.0646
17,ACCGCGCT,0.0474
18,AGTCAGTA,0.323
19,ACTTCTTG,-0.106
20,AACCAGGA,-0.00068
21,CTGACTGC,0.298
22,AGAGACTG,0.0515
23,CTAAGCCA,-0.0787
24,AATCATGG,0.387
25,TAGTCATA,0.356

row,Sequence,PBM E-score
1,CATGGCTA,0.224
2,ACAGGTTG,0.0217
3,CCGGTAGC,-0.00183
4,TCTGCCCA,-0.179
5,CCTCACGC,0.0696
6,AATGATTC,0.406
7,ACACATGG,0.215
8,AATCAAAT,-0.0562
9,ACTTGGGA,-0.155
10,CAGATTCA,-0.232
11,AAGTCACT,0.209
12,CAGAATCA,0.313
13,GAGTCAAC,0.403
14,AAGCAAGT,-0.0526
15,CACTCAAC,0.0922
16,AATGCGCG,0.193
17,CTGGGTGC,0.123
18,CAACCGCG,0.3
19,CTGTGTGA,0.306
20,AATCACTA,0.267
21,GTGAGCCA,0.355
22,AGCTGACG,-0.12
23,CCCCCTCG,-0.242
24,CTCGACTA,0.163
25,AGATCTGC,-0.0821

row,Sequence,PBM E-score
1,CCTTGCGA,-0.0209
2,CGGAGATC,-0.0653
3,CGTCATAG,-0.155
4,CTCGCGAC,0.242
5,GATGAATC,0.249
6,CCATATCA,0.0898
7,ATACTCAG,0.274
8,ATGTCATA,0.106
9,ACTGCAGA,-0.0788
10,AGTCAGCC,0.402
11,GCCTAACA,0.026
12,AGTTAGGC,-0.144
13,AGAATACT,0.0167
14,AAATAGTC,0.0418
15,AACTCACC,0.224
16,CGAAACCC,-0.0543
17,CCCCCAGC,-0.15
18,AAACTGGG,-0.192
19,ATATATCA,0.0989
20,AGTCAGCG,0.347
21,TCTCACCA,0.0878
22,TACTCCGA,0.174
23,CAAGCGTG,-0.00913
24,TCTCACAA,0.0793
25,AGTACACA,0.284

row,Sequence,PBM E-score
1,CCAGGTTA,-0.0596
2,AAACACAT,0.252
3,CTGTGTGC,0.177
4,CTGACCCC,-0.0745
5,GCTTTATA,-0.261
6,GCCACTCC,0.205
7,AGAGTCCC,-0.205
8,GGTAATGA,0.023
9,CGAGTCTA,-0.0817
10,AGGCAAGG,-0.292
11,ATGTAGCG,-0.0682
12,CACCCGAC,0.0689
13,GTATTGGA,-0.184
14,GCCGCCCA,0.128
15,AAGGGTGC,-0.0494
16,AGGACTCG,0.167
17,AGGATCTC,-0.119
18,CCGCGCGG,0.346
19,CGAGTCCC,0.186
20,ATAGTCAC,0.41
21,AGTCTGCC,0.0302
22,CAGACTGC,0.00779
23,GCATTGAC,-0.0613
24,AATCACCG,0.266
25,ACACCCAT,0.191

row,Sequence,PBM E-score
1,CCTCAGTA,-0.106
2,GTCACACA,0.303
3,CGGTCATC,0.124
4,CCTCACAC,-0.0104
5,ATAGTCTG,-0.0734
6,ACTGCGAG,0.0985
7,ATGTCTCA,0.297
8,AAGACTCT,0.209
9,CGAGCGAG,0.262
10,CGGCTAAC,-0.0152
11,ACTCAGGC,0.259
12,CACTACTC,0.205
13,CAAGACTG,-0.0294
14,CAGACTCG,0.0994
15,ACACTCAG,-0.0414
16,CTATGATC,0.112
17,CACGACTA,0.209
18,AGTCAGTC,0.214
19,GACTCCGA,0.428

# Reference: the supplement of paper PMC3334620
